These results are taken from the supplement of paper PMC9897528.

Molecules are shown by their SMILES. Values without a mark were called inactive.
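Note: conidia screened in RPMI 1640 medium under 5% CO2, growth read by spectrophotometer, medium with 0.5% DMSO serving as the untreated reference.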

The subject of this assay is Scedosporium aurantiacum CBS 136046. Briefly: growth inhibition relative to DMSO control (OD600); higher = more antifungal activity, active = 80 or more; extreme values may be limits of the assay. The conditions noted are these: 5 µM; 72 h; 37 °C.
With `C[C@@H](c1nc(-c2ccc(C#N)cc2)cs1)[C@](O)(Cn1cncn1)c1ccc(F)cc1F`, the growth inhibition was 60.6%.

In the case of `CSc1ccc2c(c1)C(N1CCN(C)CC1)Cc1ccccc1S2` (stereo not drawn), the growth inhibition is 46.7%.

Take `Cc1cc(CCCOc2c(C)cc(-c3noc(C(F)(F)F)n3)cc2C)on1`: the growth inhibition is 9.58%. The same measure for `Cc1[nH]c2ccccc2c1CCNCc1ccc(/C=C/C(=O)NO)cc1`: 26.8%. The same measure for `CC[C@@]1(O)C(=O)OCc2c1cc1n(c2=O)Cc2cc3c(CN(C)C)c(O)ccc3nc2-1`: 21.5%.

As for `Cc1c(F)cccc1NC(=O)Nc1ccc(Cl)c(S(=O)(=O)[C@H]2CCCNC2)c1O`, the growth inhibition is 4.56%. With `CC[C@@H]1C(=O)OC[C@@H]1Cc1cncn1C`, the growth inhibition is 0%. The same measure for `OC1O[C@H](CSc2ccc(F)cc2)[C@@H](O)[C@H]1O` (stereo partly drawn): 16.7%. For `OCCCCn1cnc2c(O)nc(NCc3ccc(Cl)c(Cl)c3)nc21`, the growth inhibition was 5.51%. The value for `CC(C)Oc1ccc(-n2cnc3cc(/C=C\c4ccc(C(C)(C)O)cc4)ccc32)cc1` was 28.5%; that for `Cc1[nH]c2ccccc2c1CC(=O)N[C@@H](Cc1ccccc1)C(=O)N(C)c1ccccc1` was 10.7%; that for `COC(=O)Nc1nc2c(C)cccc2[nH]1` was 0%. The same measure for `OCCC#Cc1nc(-c2ccc(F)cc2)c(-c2ccncc2)n1CCCc1ccccc1`: 13.8%; for `COc1ccc(NC(=O)CC2Sc3ncnn3C2=O)cc1` (stereo not drawn): 0%. The value for `O=C(/C(=C/c1ccc(Cl)cc1Cl)n1ccnc1)c1ccc(Cl)cc1` was 59.4%; that for `Oc1ccc(NCc2ccccc2OCc2ccccc2)cc1` was 10%.

For `NNC(=O)c1ccncc1`, the growth inhibition is 3.54%. As to `Nc1nc2c(ncn2COC(CO)CO)c(=O)[nH]1`, the growth inhibition was 11.1%. The value for `N#Cc1c(F)c(Cl)c(NCc2ccccc2)c(C#N)c1F` was 38.1%; that for `COc1ccccc1NC(=O)c1ccccc1Sc1ccc([N+](=O)[O-])cc1` was 22.6%; that for `COc1ccc(C)cc1NC(=O)c1ccc(S(=O)(=O)N2CCCCC2)cc1` was 32.4%. The same measure for `Cc1nc2ccc(Cl)cc2c(-c2ccccc2)c1CC(=O)O`: 14.2%.

As for `CC(=O)O[C@H]1C[C@@]2(C)[C@@H](C[C@@H](O)[C@H]3[C@@]4(C)CC[C@@H](O)[C@@H](C)[C@@H]4CC[C@@]32C)/C1=C(\CCC=C(C)C)C(=O)O`, the growth inhibition was 19.6%.

For the molecule `COc1ccc(SC(=O)N[C@H](CCC(=O)O)C(=O)O)cc1`, the growth inhibition is 24.2%.

For the molecule `O=C1NC(=S)N/C1=C\c1cc(Br)cc(Br)c1O`, the growth inhibition is 12.6%. The same measure for `CC(C)(C)c1cccc(-c2nc3cc(C(=N)N)ccc3[nH]2)c1O`: 17.4%; for `c1ccc(Cn2c(-c3ccccn3)nc3ccccc32)cc1`: 14.3%; for `O=C(CC1Sc2ncnn2C1=O)Nc1ccc(Br)cc1` (stereo not drawn): 33.4%. The same measure for `CCCCc1ccc(-c2nc(C)c(C(=O)OC)s2)cc1`: 12.4%.

In the case of `O=C(Nc1nnc(-c2ccc(Cl)cc2)o1)c1nc2ccccc2s1`, the growth inhibition was 15.8%. The same measure for `C[Si]1(C)CCN(Cc2cc(-c3ccc(Cl)cc3)n(-c3ccc(Cl)cc3)n2)CC1`: 10%; for `COc1ccc(-n2cnc3cc(NCc4ccco4)ccc32)cc1`: 9.11%.

Take `CC(C)(C)OC(=O)NCc1ccc(C(=O)N[C@H]2CCOC2=O)cc1`: the growth inhibition was 15.3%. The same measure for `O=c1ccc2ncc(=O)n3c2n1CC3CN1CCC(NCc2cc3c(cn2)OCCC3)CC1` (stereo not drawn): 0%. `CCC(C)(C)c1ccc(CC(C)CN2C[C@@H](C)O[C@@H](C)C2)cc1` (stereo partly drawn): the growth inhibition was 84.7% (active). The value for `CC(C)(C)c1cc(CCC(=O)N2CCC2)cc(C(C)(C)C)c1O` was 11.9%; that for `O=S(=O)(Nc1ccccc1)c1ccc(NC(=S)Nc2ccccc2)cc1` was 24.2%. The value for `O=C(Nc1[nH]c(=O)ncc1F)c1ccccc1` was 5.77%.
